Screening results (PubChem)
GAA spleen mod – inhibits or activates alpha-glucosidase in human spleen homogenate | AID 2112 | hit rate 0.006% among 240,000 | human spleen homogenate, 4-MU-alpha-glucoside fluorescence | Potency, µM (top dose mostly 79.9 µM), without a hit: at the top dose activity change, negative = inhibition, usual class: inhibitors;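 note: 0% = enzyme with vehicle and -100% = no enzyme basal signal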
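Compounds were titrated against alpha-glucosidase in spleen homogenate at pH 5.0, with 1 mM 4-methylumbelliferyl substrate for 40 min at 37 C. Reactions were quenched with pH 10 NaOH/glycine and fluorescence measured.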
GAA inhib – inhibitors of human lysosomal alpha-glucosidase. Potency, µM (doses to about 76.9 µM), without a hit: top-dose activity change, negative = inhibition, most hits filed as inhibitors. hit rate 0.005% among 200,000. purified human GAA, 4-MU-alpha-glucoside fluorescence. AID 1466;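 note: plate controls were uninhibited enzyme wells for no effect and no-enzyme background for full effect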
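qHTS format, compound range up to 77 uM. Human lysosomal enzyme at 4 nM, 400 uM 4-MU glucoside substrate, pH 5.0, 20 min room temperature; fluorescence after alkaline stop gives activity normalized to controls.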
LMNA splice mod – modulators of lamin A splicing | HeLa LMNA splicing GFP/RFP minigene ratio, 48 h | Potency, µM (series often up to 46.1 µM), for the others: at the top dose ratio change, negative = inhibition, usual class: inhibitors | hit rate 0.01% among 200,000 | AID 1487; active = well fitted inhibition curve with a large enough effect in the signal ratio, with a control signal flat, not every such curve was filed as active; inconclusive = small, poorly fitted or top-dose-only effect, or effect the other way, or a change in a side signal; the % refers to the signal ratio
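Read-out is the ratio of GFP to DsRed2 object intensity, acquired by 488 nm laser-scanning cytometry on HeLa lamin A-EGFP minigene reporter cells. Compound incubation 48 hrs at 37 °C in Opti-MEM with 2% FBS; DMSO 0.5% final.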
GAA glycogen – alters human alpha-glucosidase cleavage of glycogen. recombinant GAA, glycogen substrate, Amplex Red glucose oxidase fluorescence. Potency, µM (series often up to 76.4 µM), for the others: at the top dose activity change, negative = inhibition, usual class: inhibitors. hit rate 0.38% among 300,000;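 note: 0% = full enzyme reaction and -100% = no-enzyme basal signal; the screen sought inhibitors and activators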
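Recombinant human alpha-glucosidase (4 nM final) hydrolysed bovine liver glycogen (30 ug) for 40 min at 37 C in pH 5.0 citrate/phosphate with 0.01% Tween-20. Released glucose detected by glucose oxidase/Amplex Red, Ex 573/Em 610 nm. Compounds up to 77 uM; AC50 from Hill fits.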
N370S GC mod – inhibitors or activators of N370S glucocerebrosidase for Gaucher disease | N370S GC spleen homogenate, 4MU-glucoside fluorescence | Potency, µM (doses to about 59.4 µM), without a hit: at the highest dose activity change, negative = inhibition, usual class: inhibitors | hit rate 0.092% among 330,000 | AID 2101;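 note: 0% = full enzyme activity and -100% = no enzyme basal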
KinaseGlo FLuc – Kinase-Glo luciferase inhibition (counter-screen) | AID 1379 | hit rate 0.28% among 200,000 | Potency, µM (series often up to 38.3 µM), for the others: at the highest dose activity change, negative = inhibition, most hits filed as inhibitors | Q27757 | Kinase-Glo luciferase, ATP luminescence, 8 min; note: nearly all actives have a fitted effect of over 60% in size
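Recombinant Kinase-Glo luciferase, 10 uM ATP (linear range), luciferin; imidazole pH 7.2 / KCl / MgCl2 / Tween / BSA buffer; 8 min RT; luminescence.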
The depositor's hits bear a star; ! = repeats disagree; [ ] = another dose, or the depositor's remark. A selection: hits, their analogues and other compounds. The true share with any hit is near 0.52%. Unless noted, calls come from the whole dose curve; as a rule, active = well fitted curve in the direction sought with a large enough effect; inconclusive = small, poorly fitted or top-dose-only effect, or another doubt; inactive = no such curve, though single readings can be large; an effect the other way counts as inactive or inconclusive. Unless noted, % is set by controls: 0 for no effect and ±100 for the full control effect; potency is the fitted concentration of half-maximal effect.

`O=C(Nc1ccc(-c2cn3ccccc3n2)cc1)c1ccco1` gave GAA spleen mod 4%, GAA inhib -3%, LMNA splice mod -3%, GAA glycogen 1%, N370S GC mod -5% and KinaseGlo FLuc 10µM*.
`O=C(Nc1ccccn1)c1cc2ccccc2o1` gave GAA spleen mod 0%, GAA inhib 3%, LMNA splice mod -4%, GAA glycogen -5%, N370S GC mod 1% and KinaseGlo FLuc 8.9µM*.
For Cc1cc(O)cc(C)c1Cl the results were GAA spleen mod -7%, LMNA splice mod inconclusive, N370S GC mod -3% and KinaseGlo FLuc 1%.
Screening O=C(c1cccc2cccc(O)c12)N1CCCCC1 returned GAA spleen mod 2%, GAA inhib 5%, LMNA splice mod 3%, GAA glycogen 25µM* and N370S GC mod -10%.
Screening Oc1ccc(NCc2ccccc2OCc2ccccc2F)cc1 returned GAA spleen mod -4%, GAA inhib 0%, LMNA splice mod 12%, GAA glycogen inconclusive, N370S GC mod inconclusive and KinaseGlo FLuc 9%.
For Cc1cccn2c(Nc3ccccc3)c(-c3ccc(N4CCOCC4)cc3)nc12 the results were GAA glycogen 4µM*.
Screening CN(C)c1ccc(N/C=C/C(=O)c2ccco2)cc1 returned GAA spleen mod 2%, GAA inhib 5%, LMNA splice mod 21%, GAA glycogen 13µM*, N370S GC mod 4%[12.8 µM] and KinaseGlo FLuc 3.5µM*.
`O=C(Nc1ccc(N2CCOCC2)c2nonc12)C1CCCC1` gave GAA spleen mod -1%, GAA inhib 0%, LMNA splice mod -5%, GAA glycogen 7%, N370S GC mod 1% and KinaseGlo FLuc -5%.
Screening N#Cc1cccc(NC(=O)N2CCCC3(CCN(C(=O)c4ccco4)CC3)C2)c1 returned GAA spleen mod -6%, N370S GC mod 11% and KinaseGlo FLuc -4%.
`O=C(NCCCN1CCOCC1)c1ccc2c(c1)N(Cc1cccc(Cl)c1)C(=O)c1ccccc1S2` gave LMNA splice mod -23%[46 µM].
Screening CC(=O)c1cc2c(=O)c3cc(C)ccc3oc2nc1C returned GAA spleen mod 2%, GAA inhib 1%, LMNA splice mod 15%, GAA glycogen 2%, N370S GC mod 7% and KinaseGlo FLuc inconclusive.
For Fc1ccc(NCc2cn3ccccc3n2)cc1 the results were GAA spleen mod 0%, GAA inhib -3%, LMNA splice mod 6%, GAA glycogen -19%, N370S GC mod 0% and KinaseGlo FLuc 11µM*.
For O=C1C2Sc3[nH]c(=O)sc3C(c3ccccc3)C2C(=O)N1c1ccc(Cl)cc1 (stereo unspecified) the results were GAA spleen mod -2%, GAA inhib 2%, LMNA splice mod 4%[0.0737 µM], GAA glycogen 28µM*, N370S GC mod 9% and KinaseGlo FLuc -2%.
For CCOc1ccc(N2Nc3n[nH]c(N)c3N2)cc1 the results were GAA spleen mod -14%, GAA inhib -8%, LMNA splice mod 0%, GAA glycogen 22µM*, N370S GC mod -11% and KinaseGlo FLuc -3%.
For COc1ccccc1N(O)C1CC(=O)N(c2ccc(Br)cc2)C1=O (stereo unspecified) the results were GAA spleen mod 0%, GAA inhib -1%, LMNA splice mod -7%, GAA glycogen 8.9µM*, N370S GC mod 5% and KinaseGlo FLuc -2%.
COc1ccc(NC(=O)c2cc(-c3ccco3)nc3ccccc23)cc1S(=O)(=O)N1CCOCC1 was read as GAA spleen mod -1%, GAA inhib inconclusive, LMNA splice mod -9%[46 µM], GAA glycogen -6% and N370S GC mod 1%.
`C(=C\c1ccc2ccccc2n1)/c1ccccc1` gave GAA spleen mod 5%, GAA inhib -20%[15.4 µM], LMNA splice mod inconclusive, GAA glycogen 1% and N370S GC mod -18%.
